The source of these data is PubChem BioAssay (NCATS).

Records with an inconclusive call do not appear. A number with no mark means an inactive call. Calls of active or inactive are those of the source. The call rests on the fitted dose curve; in most records, active means well fitted curve in the direction sought with a large enough effect; inconclusive means small, poorly fitted or top-dose-only effect, or another doubt; inactive means no such curve, though single readings can be large or run the other way.
Potency means the concentration at half of the fitted maximal effect.

This assay in a line: qHTS for differential inhibitors of proliferation of Plasmodium falciparum line W2 (AID 1883).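 Further: parasites grown with compound for 72 h before lysis and staining.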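 On activity change, negative = inhibition: 0% = vehicle wells and -100% = control inhibitor wells.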 The settings on record: Potency: Plasmodium falciparum W2 proliferation inhibition; series mostly up to 28.7 µM; activity change, negative = inhibition: at the top concentration. A general note: In qHTS, concentration-response curves come from the screen itself.
With `CNC(=O)[C@H]1O[C@@H](n2cnc3c(NCc4cccc(I)c4)ncnc32)[C@H](O)[C@H]1O`, the Potency is 8.91 µM (active). Turning to `CC(N)=NCCCC(N)C(=O)O` (stereo unspecified), the “activity change, negative = inhibition” value was -24.5%. Regarding `Cc1cn([C@H]2C[C@@H](N=[N+]=[N-])[C@@H](CO)O2)c(=O)[nH]c1=O`, the “activity change, negative = inhibition” value is 1.05%. For `CN=C(N)NCCCC(N)C(=O)O` (stereo unspecified), the “activity change, negative = inhibition” value was -1.18%. Same read-out and setting: the result for `COc1c2c(nc3ccccc13)OC(C(C)(O)CO)C2` (stereo unspecified) reads -3.06%. Same read-out and setting: the result for `NCCC(=O)NCCc1cnc[nH]1` reads -6.06%; that for `O=C(Cc1ccc(Cl)c(Cl)c1)OCCN1CCCC1`, -7.07%.

As for `Cc1ccccc1N1CCN(S(=O)(=O)C[C@]23CCC(CC2NC(=O)[C@@H](N)CCS(C)(=O)=O)C3(C)C)CC1` (stereo partly specified), the Potency is 12.6 µM (active). As to `NC(=O)C1=CN(C2OC(COP(=O)(O)OP(=O)(O)OC[C@H]3O[C@@H](n4cnc5c(N)ncnc54)[C@H](OP(=O)(O)O)[C@H]3O)C(O)C2O)C=CC1` (stereo partly specified), the “activity change, negative = inhibition” value was -19.6%. With `CCCCCCCCCCCCCCC/C=C/[C@@H](O)[C@H](NC(=O)CCCCCCCCCCCCC)OC` (tested in a mixture with another compound), the “activity change, negative = inhibition” value is -6.33%. On the same count and under the same terms, the value for `CNc1ncnc2c1ncn2[C@@H]1O[C@H](CO)[C@H](O)[C@H]1O` was -27.1%. Regarding `NCCNC(=O)c1ccc(Cl)cc1`, the “activity change, negative = inhibition” value is -27.1%. Regarding `NC(=NCCC[C@H](N)C(=O)O)NO`, the “activity change, negative = inhibition” value was -3.18%. For the molecule `OC[C@H]1O[C@@H](n2cnc3c(Nc4ccccc4)ncnc32)[C@H](O)[C@H]1O`, the “activity change, negative = inhibition” value was 3.24%. Still for that read-out and setting: the result for `N[C@H](Cc1ccc(O)c(O)c1)C(=O)O` reads -27.8%; that for `NC(=S)c1ccc[n+]([C@@H]2O[C@@H](COP(=O)([O-])OP(=O)(O)OC[C@H]3O[C@@H](n4cnc5c(N)ncnc54)[C@H](OP(=O)(O)O)[C@H]3O)C(O)C2O)c1` (stereo partly specified), 3.41%.

Take `O=C(O)CC[C@H](NC(=O)c1ccccc1C(=O)O)C(=O)O`: the “activity change, negative = inhibition” value was 4.53%. In the case of `NCC1OC(O[C@@H]2[C@H](O)[C@@H](OC3C(O)C(N)CC(N)C3OC3OC(CO)C(O)C(O)C3N)O[C@@H]2CO)C(N)C(O)C1O` (stereo partly specified), the “activity change, negative = inhibition” value was -4.93%. On the same count and under the same terms, the result for `COc1cc(=O)n(C)c2c(OCC(O)C(C)(C)O)cccc12` (stereo unspecified) reads -22%; that for `C[C@]12CCC(=O)C=C1CC[C@@H]1C2[C@@H](O)C[C@@]2(C)[C@H]1CC[C@]2(O)C(=O)CO` (stereo partly specified), -27.4%. Turning to `N=C(N)SCCc1cccc(CCSC(=N)N)c1`, the Potency is 1 µM (active).
